“And” between values parts separate entries of the source, which are not always exact repeats. Equal values may be shown once. Records with an inconclusive call do not appear. A structure can be active in one record and inactive in another. The source made the active and inactive calls. Calls follow the shape of the dose curve; as a rule, active = well fitted cell-killing curve with a large enough effect in the repeat runs; inconclusive = weak or mixed curves, or effect the other way; inactive = no such curve, though single readings can be large or run the other way.
experiment: qHTS assay to identify small molecule antagonists of the vitamin D receptor (VDR) signaling pathway - cell viability counter screen (AID 743225); settings: VDR-bla HEK293T viability, CellTiter-Glo luminescence, 16 h; series mostly up to 61 µM; viability change, negative = cytotoxic: at the top concentration; also: nearly all actives have a fitted effect of over 50% in size
In short: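 Viability counter screen run in the same wells as the beta-lactamase reporter assay: HEK 293T VDR-UAS-bla cells, 16 h compound exposure at 37C with 3 nM (final) 1-alpha,25-dihydroxyvitamin D3. CellTiter-Glo luminescence, 30 min, room temperature.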
% is scaled to controls: 0 for no effect and ±100 for the full control effect; potency is read from the fitted curve at half-maximal effect.

**Q.** Which Potency does the source give for CCc1cc(C(C)(C)C)c(O)c(C(C)(C)C)c1 here?
**A.** inactive

**Q.** With COC(=O)[C@H]1[C@H]2C[C@@H]3c4[nH]c5cc(OC)ccc5c4CCN3C[C@H]2C[C@@H](OC(=O)c2cc(OC)c(OC)c(OC)c2)[C@@H]1OC as the compound, how does the Potency read?
**A.** inactive and 31.8 µM (active)

**Q.** For NCCCCCC(=O)O, which “viability change, negative = cytotoxic” value is on record?
**A.** 6.38% (inactive)

**Q.** With CCCCCCCCCCCCCCCCCl as the compound, how does the “viability change, negative = cytotoxic” value read?
**A.** -2.66% [at 28.5 µM] (inactive)

**Q.** For CC(C)(C)NCC(O)COc1ccccc1OCC1CCCO1 (stereo not drawn), which “viability change, negative = cytotoxic” value is on record?
**A.** -6.03% (inactive)

**Q.** For CC(N)=O, which “viability change, negative = cytotoxic” value is on record?
**A.** 11.9% [at 216 µM] (inactive)

**Q.** For O=c1n(CC2CO2)c(=O)n(CC2CO2)c(=O)n1CC1CO1 (stereo not drawn), which Potency is on record?
**A.** inactive

**Q.** Which Potency does the source give for CCC(=O)/C=C/C1C(C)=CCCC1(C)C (stereo not drawn) here?
**A.** inactive

**Q.** With NC(N)=Nc1nc(CSCC/C(N)=N/S(N)(=O)=O)cs1 as the compound, how does the Potency read?
**A.** inactive

**Q.** With CCCCCC(=O)O[C@]1(C(C)=O)CC[C@H]2[C@@H]3CCC4=CC(=O)CC[C@]4(C)[C@H]3CC[C@@]21C as the compound, how does the Potency read?
**A.** 43.4 µM (active) and 23.9 µM (active)

**Q.** For CC(=O)OCC1=C(C(=O)O)N2C(=O)[C@@H](NC(=O)Cc3cccs3)[C@H]2SC1, which “viability change, negative = cytotoxic” value is on record?
**A.** 0.369% (inactive)

**Q.** For OCC(CO)N[C@H]1C[C@](O)(CO)[C@@H](O)[C@H](O)[C@H]1O, which “viability change, negative = cytotoxic” value is on record?
**A.** 23.4% (inactive)

**Q.** For CC1COC(=O)O1 (stereo not drawn), which Potency is on record?
**A.** inactive

**Q.** For Cc1occc(=O)c1OC(=O)C(C)C, which “viability change, negative = cytotoxic” value is on record?
**A.** 4.63% (inactive)

**Q.** Which Potency does the source give for C=C(C)C1CC=C(C)C(OC(C)=O)C1 (stereo not drawn) here?
**A.** inactive

**Q.** With Cc1scc2c1N(C(=O)CN1CCN(C)CC1)c1ccccc1NC2=O as the compound, how does the “viability change, negative = cytotoxic” value read?
**A.** 0.373% (inactive)

**Q.** For CCC[C@H](N[C@@H](C)C(=O)N1[C@H](C(=O)O)C[C@@H]2CCCC[C@@H]21)C(=O)OCC, which “viability change, negative = cytotoxic” value is on record?
**A.** 4.21% (inactive)

**Q.** For CCCCCCCCCCCC[N+](C)(C)C, which Potency is on record?
**A.** 54.9 µM (active)

— PubChem BioAssay (Tox21)
